Values joined by “and” are separate entries in the source; they are usually repeats but may differ in a detail not shown here. Equal values may be shown once. Values without a mark were called inactive. Records with an inconclusive call do not appear. Where a call stands in place of a potency, no number is given. Active and inactive are the calls of the source. The call rests on the fitted dose curve.
Test: G protein-coupled receptor (GPCR) small molecule agonists, calcium flux assay: HEK293 wild type cell line counter screen (AID 1920065)
Settings: HEK293 WT calcium flux, fluorescence, agonist mode; series mostly up to 57.6 µM
Summary of the method: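 Seed cells, incubate 18 h (37 C, 5% CO2); add calcium dye, 1 h at 37 C; pin-transfer compounds, ATP control or DMSO; read fluorescence 480/540 nm each second for 3 min.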

SMILES	Potency	activation
OCCOc1ccc(OCCO)cc1	inactive	–
N#CCC(=O)O	inactive	–
Nc1ncnc2c1ncn2[C@@H]1O[C@H](COP(=O)(O)O)[C@@H](O)[C@H]1O	inactive	–
CCc1ccc(C)nc1	inactive	–
CN(C)c1ccc(/C=C/c2ccc([N+](=O)[O-])cc2)cc1	–	0.221% [at 5.23 µM]
C/C=C(\C)C(=O)OC/C=C(\C)CCC=C(C)C	inactive	–
CC(=O)/C=C/C1C(C)=CCC(C)C1(C)C (stereo not drawn)	inactive	–
Cc1cccc(C)c1NC(=O)CC12CCCN1CCC2	inactive	–
CC(=O)N1CCN(c2ccc(O)cc2)CC1	inactive	–
C=C(C)C(=O)OCCCCCCOC(=O)C(=C)C	inactive	–
O=C1CCN(c2ccccc2)N1	inactive	–
Cl/C(=C\n1cncn1)c1ccc(Cl)cc1Cl	inactive	–
COc1cc(C(=O)N2CCCCCCC2)cc(OC)c1OC	inactive	–
COC(=O)N[C@H](C(=O)N[C@@H](Cc1ccccc1)[C@@H](O)CN(Cc1ccc(-c2ccccn2)cc1)NC(=O)[C@@H](NC(=O)OC)C(C)(C)C)C(C)(C)C	inactive	–
Clc1nc2ccccc2s1	inactive	–
COC(=O)Nc1nc2ccc(Sc3ccccc3)cc2[nH]1	inactive	–
CN1N=C(C(N)=O)CCC1=O	inactive	–
CCCCC(CC)CCC(CC(C)C)OS(=O)(=O)O (stereo not drawn)	inactive	–
CSc1cnccn1	inactive	–
CCCCCCCOC(=O)c1ccccc1C(=O)OCCCCCCC	inactive	–

SMILES	Potency	activation
CC1CC(=O)CC(C)(C)C1 (stereo not drawn)	inactive	–
O=[Si]=O	inactive	–
CCCCCCCC(OC)OC	inactive	–
NS(=O)(=O)c1cc2c(cc1Cl)NC(CC1CCCC1)NS2(=O)=O (stereo not drawn)	inactive	–
N#CCc1cccc(C(F)(F)F)c1	inactive	–
CC(C)(c1cc(Br)c(O)c(Br)c1)c1cc(Br)c(O)c(Br)c1	inactive	–
Clc1ccccc1-c1nc(-c2ccncc2)no1	inactive	–
CC(=O)C(C)O (stereo not drawn)	inactive	–
CO[Si](CCCNCCNCCN)(OC)OC	inactive	–
CC(=O)c1ccc2c(c1)CCCC2	inactive	–
Nc1c2ccccc2nc2ccccc12	inactive	–
NC(=O)c1cccc([N+](=O)[O-])c1	inactive	–
CCOc1cc(NC(C)=O)ccc1C(=O)OC	inactive	–
CCCC(O)C(O)CO (stereo not drawn)	inactive	–
O=C(O)c1ccc(O)cc1O	inactive	–
C[Si](C)(C)Cl	inactive	–
COC(=O)c1c(Cl)c(Cl)c(C(=O)OC)c(Cl)c1Cl	inactive	–
Cc1ccc2n[nH]nc2c1	inactive	–
CCCOC(=O)C(C)O (stereo not drawn)	inactive	–

Test: p53 small molecule agonists, cell-based qHTS assay with human liver microsomes (AID 1963577); further: potency means the concentration at half of the fitted maximal effect
Settings: HCT-116 p53RE-bla with human liver microsomes, ratio, 16 h; series mostly up to 66 µM
Summary of the method: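 p53RE-bla reporter cells were pre-incubated 5 h at 37 C, then treated with compounds plus human liver microsomes (0.5 mg/mL final) and NADPH (0.5 mg/mL final) for 16 h at 37 C. Beta-lactamase activity was read by LiveBLAzer fluorescence after 2 h at room temperature.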

SMILES	Potency	activation
OCCOc1ccc(OCCO)cc1	inactive	–
N#CCC(=O)O	inactive	–
Nc1ncnc2c1ncn2[C@@H]1O[C@H](COP(=O)(O)O)[C@@H](O)[C@H]1O	inactive	–
CCc1ccc(C)nc1	inactive	–
CN(C)c1ccc(/C=C/c2ccc([N+](=O)[O-])cc2)cc1	–	-2.79% [at 5.99 µM]
C/C=C(\C)C(=O)OC/C=C(\C)CCC=C(C)C	inactive	–
CC(=O)/C=C/C1C(C)=CCC(C)C1(C)C (stereo not drawn)	inactive	–
Cc1cccc(C)c1NC(=O)CC12CCCN1CCC2	inactive	–
CC(=O)N1CCN(c2ccc(O)cc2)CC1	inactive	–
C=C(C)C(=O)OCCCCCCOC(=O)C(=C)C	inactive	–
O=C1CCN(c2ccccc2)N1	inactive	–
Cl/C(=C\n1cncn1)c1ccc(Cl)cc1Cl	inactive	–
COc1cc(C(=O)N2CCCCCCC2)cc(OC)c1OC	inactive	–
COC(=O)N[C@H](C(=O)N[C@@H](Cc1ccccc1)[C@@H](O)CN(Cc1ccc(-c2ccccn2)cc1)NC(=O)[C@@H](NC(=O)OC)C(C)(C)C)C(C)(C)C	inactive	–
Clc1nc2ccccc2s1	inactive	–
COC(=O)Nc1nc2ccc(Sc3ccccc3)cc2[nH]1	inactive	–
CN1N=C(C(N)=O)CCC1=O	inactive	–
CCCCC(CC)CCC(CC(C)C)OS(=O)(=O)O (stereo not drawn)	inactive	–
CSc1cnccn1	inactive	–
CCCCCCCOC(=O)c1ccccc1C(=O)OCCCCCCC	inactive	–

SMILES	Potency	activation
CC1CC(=O)CC(C)(C)C1 (stereo not drawn)	inactive	–
O=[Si]=O	inactive	–
CCCCCCCC(OC)OC	inactive	–
NS(=O)(=O)c1cc2c(cc1Cl)NC(CC1CCCC1)NS2(=O)=O (stereo not drawn)	inactive	–
N#CCc1cccc(C(F)(F)F)c1	inactive	–
CC(C)(c1cc(Br)c(O)c(Br)c1)c1cc(Br)c(O)c(Br)c1	inactive	–
Clc1ccccc1-c1nc(-c2ccncc2)no1	inactive	–
CC(=O)C(C)O (stereo not drawn)	inactive	–
CO[Si](CCCNCCNCCN)(OC)OC	inactive	–
CC(=O)c1ccc2c(c1)CCCC2	inactive	–
Nc1c2ccccc2nc2ccccc12	11.3 µM (active) and 19.9 µM (active)	–
NC(=O)c1cccc([N+](=O)[O-])c1	inactive	–
CCOc1cc(NC(C)=O)ccc1C(=O)OC	inactive	–
CCCC(O)C(O)CO (stereo not drawn)	inactive	–
O=C(O)c1ccc(O)cc1O	inactive	–
C[Si](C)(C)Cl	inactive	–
COC(=O)c1c(Cl)c(Cl)c(C(=O)OC)c(Cl)c1Cl	inactive	–
Cc1ccc2n[nH]nc2c1	inactive	–
CCCOC(=O)C(C)O (stereo not drawn)	inactive	–
